This is part of a sample that, as a whole, favours compounds with a hit. Of some 79,000 tested, about 15% had one in any assay. Values without a mark were called inactive. No stated cut-off is given here; in the data, active means growth inhibition above about 70%; inactive means the rest.
Experiment: NCI Yeast Anticancer Drug Screen. Data for the wt1 strain (AID 149);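 further: 0% = growth of vehicle-treated wt1 cultures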
Details: S. cerevisiae wt1 strain (SPY 50644) growth inhibition; at 3.7 µM; active compounds read high
Outline: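 wt1 yeast, compound-treated; % growth inhibition vs vehicle control.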

Compound | growth inhibition [%]
CC(C)c1cc(C(C)C)c(O)c(C([O-])[O-])c1.CC(C)c1cc(C(C)C)c(O)c(C([O-])[O-])c1.CC(C)c1cc(C(C)C)c(O)c(C([OH2+])[OH2+])c1.CC(C)c1cc(C(C)C)c(O)c(C([OH2+])[OH2+])c1.[Cu+2].[Cu+2].[OH3+].[OH3+] | 4
Cc1cc(I)ccc1N | 2
CC(Br)C(=O)c1ccc2cc(Br)c3ccccc3c2c1 (stereo not drawn) | 0
O=C(Nc1ccccc1)OCCc1ccc(Cl)c(Cl)c1 | -7
O=Cc1cccc2ccc3ccccc3c12 | -5
O=[N+]([O-])CC(SCc1ccccc1)c1ccc2c(c1)OCO2 (stereo not drawn) | 36
CC1(Cl)CC(O)C2(CC1Br)C1(C)OC1C1OC1(Br)C2(C)C (stereo not drawn) | -20
Cc1cc(O)cc(O)c1N=Nc1ccc([N+](=O)[O-])cc1 | 17
CCCCCCCCCCCCCC[N+](C)(CC(=O)[O-])Cc1ccccc1 (stereo not drawn) | 1
CC1=NN(c2cccc(Cl)c2)C(=O)C1 | -36
CC(=O)OCc1ccc(O)c(C=O)c1 | -4
Cc1ccc2ccc3cccc4ccc1c2c34 | -2
Cc1nc(-[n+]2nc(-c3ccncc3)nn2-c2ccccc2)sc1C | -2
C(CCSC1=NCCN1)CSC1=NCCN1 (tested in a mixture with another compound) | 9
CCCCCCCCCCC(=O)Cl | -2
COC1C=COC2(C)Oc3c(C)c(O)c4c(c3C2=O)/C(=N/C2CCC(O)OC2C)C=C(NC(=O)/C(C)=C\C(=O)C2CC2C(O)C(C)C(O)C(C)C(OC(C)=O)C1C)C4=O (stereo not drawn) | 0
S=c1[nH]nc(Nc2ccc(Cl)cc2)s1 | 4
O=C1CSC(/C=C/c2ccccc2)N1c1ccc(-c2ccc(-n3c(-c4ccccc4)nc4ccccc4c3=O)cc2)cc1 (stereo not drawn) | -2
O=C1C=CC(=O)N1c1ccc2c(c1)Cc1cc(NC(=O)C(F)(F)F)ccc1-2 | 15
Brc1ccc(-c2cc3c(cc2C2SCCS2)OCO3)cc1 | -17
Oc1ccc2ccccc2c1C(c1ccc(Cl)cc1)c1c(O)ccc2ccccc12 | -17
C[CH2][Sn]([CH2]C)([O]C(=O)C(OC(C)=O)c1ccccc1)[O]C(=O)C(OC(C)=O)c1ccccc1 (stereo not drawn) | 0
Cc1ccc2ccc(O)cc2c1 | -16

Reference: PubChem BioAssay (NCI)
